The target of assay [1] is Tumor necrosis factor (Homo sapiens) (UniProt P01375). In words: qHTS assay to identify small molecules that stimulate Tumor Necrosis Factor-alpha (TNF-alpha) secretion (AID 651757; active = well fitted curve in the direction sought with a large enough effect in the signal ratio; the % refers to the signal ratio; also: 0% is about no effect). To be noted: Human cells, HTRF 665/615 ratio; series mostly up to 92.2 µM. A digest of the protocol: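 THP-1 cells were exposed to compounds for 17 hrs at 37 C, after which secreted TNF-alpha was measured by homogeneous HTRF (TR-FRET) using cryptate- and XL665-labeled anti-TNF-alpha antibodies, read after 3 hr at room temperature.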
(In qHTS, concentration-response curves come from the screen itself.)

Assay [2] in a line: qHTS assay to identify small molecules that stimulate interleukin-8 (IL-8) secretion (AID 651758; active = well fitted activation curve with a large enough effect in the signal ratio; the % refers to the signal ratio; also: 0% is about no effect). To be noted: HTRF ratio (665/615); series mostly up to 92.2 µM. A digest of the protocol:
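THP-1, 2000 cells/well; cpd 16 h, 37 C; add cryptate + XL665 anti-IL-8 Abs; RT 1-3 h; TR-FRET read.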

Assay [3] is described as follows: qHTS assay for environmental chemicals that activate the Aryl hydrocarbon Receptor (AhR) signaling pathway (AID 651777). Also: % of control where 0% means no effect; nearly all actives have a fitted effect of over 15% in size. The note with it: 1A2-DRE human hepatoma cells, luciferase, 24 h; activation: active compounds read high. The method in brief: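 Concentration–response screening used 1,200 1A2-DRE cells per well, 24 hr compound exposure (37 C, 5% CO2), and One-Glo luminescence as the AhR-driven CYP1A2 reporter signal.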

Assay [4] deals with Nuclear receptor ROR-gamma (Homo sapiens) (UniProt P51449). Description: qHTS assay for small molecule antagonists of the retinoid-related orphan receptor gamma (ROR-gamma) signaling pathway (AID 651802). Also: nearly all actives have a fitted effect of over 60% in size. Also: potency is read from the fitted curve at half-maximal effect. The note with it: ROR-gamma antagonist cell reporter assay; series mostly up to 92.2 µM. The method in brief: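 CHO cells carrying TET-inducible ROR-gamma and an ROR response element–luciferase reporter were exposed to compound, then induced with doxycycline. After 16hr at 37C, luminescence was read; lower signal indicates antagonism.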

Assay [5] deals with Arylsulfatase A (Homo sapiens) (UniProt P15289). Description: qHTS screen for enhancers of Arylsulfatase A (ASA1): LOPAC Validation Assay (AID 720538). The note with it: ASA enzyme activity, LOPAC qHTS enhancer assay; series mostly up to 57.5 µM. A digest of the protocol:
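First, ASA-I179S fibroblasts from an MLD patient adhered for 6 hrs. Next, compounds were added for 48h. Then pNCS substrate (0.5mM final) with lysis buffer reacted 14h at room temperature before NaOH stop and fluorescence measurement.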

A short description of assay [6]: qHTS for Activators of Parkin Expression: LOPAC Validation Assay (FLuc Reporter) (AID 720573;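 also: 0% = DMSO and 100% = positive control compounds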). The note with it: Cell line, PRKN promoter firefly luciferase reporter; series mostly up to 46.1 µM. The method in brief: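 A neuronal cell line harbouring FLuc and NLuc reporters behind the Parkin promoter was exposed to compounds for 24 h. Firefly luciferase signal, measured after 10 min with detection reagent, was scaled to DMSO and positive-control wells.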

The nature of assay [7]: qHTS assay for small molecule antagonists of the retinoid-related orphan receptor gamma (ROR-gamma) signaling pathway - cell viability counter screen (AID 720652; active = well fitted curve in the direction sought with a large enough effect in the repeat runs; an effect the other way counts as inactive or inconclusive;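 also: compound exposure lasted 16 hr before ATP read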; also: potency is read from the fitted curve at half-maximal effect). To be noted: RORgamma reporter cell line viability counter screen; series mostly up to 92.2 µM. The method in brief:
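Counter screen in CHO cells carrying TET-inducible ROR-gamma and an ROR response element-luciferase reporter; cells plated 5 hr, compound pinned, doxycycline added, then 16 hr at 37 C. Viability read as intracellular ATP by CellTiter-Glo luminescence.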

The nature of assay [8]: qHTS for Activators of Parkin Expression: LOPAC Validation Assay (NLuc Reporter) (AID 720572;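 also: 0% = DMSO and 100% = positive control compound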). The note with it: Parkin promoter NanoLuc reporter cells, luminescence; series mostly up to 46.1 µM. The method in brief:
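Neuronal line stably carrying a FLuc/NLuc coincidence reporter under the Parkin promoter, seeded 24 h, then dosed in 7-point series for 24 h at 37 C. NLuc luminescence read after FLuc; normalized to DMSO and positive control (100%).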

The target of assay [9] is Tyrosine-protein kinase Yes (Homo sapiens) (UniProt P07947). In words: qHTS for small molecule inhibitors of Yes1 kinase: Primary Screen (AID 686947). Also: nearly all actives have a fitted effect of over 60% in size. Also: potency is read from the fitted curve at half-maximal effect. The note with it: Yes1 kinase biochemical qHTS inhibition; series mostly up to 76.9 µM. A digest of the protocol:
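ADP-Glo luminescence readout; final 4 nM Yes1, 0.1 mM ATP, 0.3 mg/mL poly(E4Y), Tris pH 7.5, MgCl2, DTT, Brij-35. 20 min compound preincubation, 60 min reaction at RT. Normalized to DMSO wells with and without enzyme.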

Assay [10] can be described thus: qHTS for small molecule inhibitors of Yes1 kinase: Counter Assay (AID 686950).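 Also: no kinase present so only ADP-Glo detection of a fixed ADP amount is tested; luminescence from ADP-Glo reporting ADP in a fixed ATP and ADP mixture; 0% = DMSO wells with ATP plus ADP and -100% = ATP-only wells without ADP.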 The note with it: series mostly up to 76.9 µM. A digest of the protocol: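 Enzyme-free ADP-Glo interference check: compounds were preincubated 20 min in buffer, then an ATP/ADP mix (0.08 mM ATP, 0.02 mM ADP final) was added for 60 min at room temperature before two-step ADP-Glo luminescence detection.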

Structures are written as SMILES. Values joined by “and” are separate entries in the source; they are usually repeats but may differ in a detail not shown here. Identical values can stand only once. A number with no mark means an inactive call. Inconclusive results are not listed. Active and inactive are the calls of the source. Unless noted, calls follow the shape of the dose curve; as a rule, active = well fitted curve in the direction sought with a large enough effect; inconclusive = small, poorly fitted or top-dose-only effect, or another doubt; inactive = no such curve, though single readings can be large; an effect the other way counts as inactive or inconclusive.

Chain of Nuclear receptor ROR-gamma (Homo sapiens) (P51449 whole entry, looked up): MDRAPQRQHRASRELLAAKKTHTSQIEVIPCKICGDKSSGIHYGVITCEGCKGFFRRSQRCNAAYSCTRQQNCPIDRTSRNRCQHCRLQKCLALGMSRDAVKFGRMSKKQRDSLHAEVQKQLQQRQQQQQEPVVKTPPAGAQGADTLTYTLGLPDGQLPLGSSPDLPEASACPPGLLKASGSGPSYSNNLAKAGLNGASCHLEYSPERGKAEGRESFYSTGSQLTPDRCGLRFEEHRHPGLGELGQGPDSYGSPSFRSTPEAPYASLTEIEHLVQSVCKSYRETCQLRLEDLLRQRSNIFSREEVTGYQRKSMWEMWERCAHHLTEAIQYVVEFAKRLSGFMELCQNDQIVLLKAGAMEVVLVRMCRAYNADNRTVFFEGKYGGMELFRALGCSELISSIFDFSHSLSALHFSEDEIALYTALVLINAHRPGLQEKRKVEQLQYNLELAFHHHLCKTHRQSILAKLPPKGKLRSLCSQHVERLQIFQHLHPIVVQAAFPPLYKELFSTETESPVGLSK
Chain of Tyrosine-protein kinase Yes (Homo sapiens) (P07947 whole entry, looked up): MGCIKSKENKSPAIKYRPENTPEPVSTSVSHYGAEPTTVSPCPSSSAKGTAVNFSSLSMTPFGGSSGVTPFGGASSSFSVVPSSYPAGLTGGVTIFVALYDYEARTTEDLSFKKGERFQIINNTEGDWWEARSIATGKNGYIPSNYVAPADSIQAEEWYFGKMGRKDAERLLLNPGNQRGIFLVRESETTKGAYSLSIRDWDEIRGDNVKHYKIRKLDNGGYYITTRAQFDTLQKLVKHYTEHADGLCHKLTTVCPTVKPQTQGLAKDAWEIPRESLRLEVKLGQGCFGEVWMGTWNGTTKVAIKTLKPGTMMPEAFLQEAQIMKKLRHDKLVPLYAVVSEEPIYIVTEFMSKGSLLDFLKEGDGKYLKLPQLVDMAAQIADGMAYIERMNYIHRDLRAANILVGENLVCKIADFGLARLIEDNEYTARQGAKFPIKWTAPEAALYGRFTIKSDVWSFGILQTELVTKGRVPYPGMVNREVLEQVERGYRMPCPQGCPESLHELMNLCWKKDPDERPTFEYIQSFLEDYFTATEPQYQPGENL
Chain of Tumor necrosis factor (Homo sapiens) (P01375 whole entry, looked up): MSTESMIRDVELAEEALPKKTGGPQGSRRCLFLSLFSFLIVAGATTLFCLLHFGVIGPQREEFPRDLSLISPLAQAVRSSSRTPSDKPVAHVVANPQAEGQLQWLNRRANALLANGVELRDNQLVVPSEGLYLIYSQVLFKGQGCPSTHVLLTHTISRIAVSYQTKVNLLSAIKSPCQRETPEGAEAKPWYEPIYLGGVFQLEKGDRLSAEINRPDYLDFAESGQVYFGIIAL
Chain of Arylsulfatase A (Homo sapiens) (P15289 whole entry, looked up): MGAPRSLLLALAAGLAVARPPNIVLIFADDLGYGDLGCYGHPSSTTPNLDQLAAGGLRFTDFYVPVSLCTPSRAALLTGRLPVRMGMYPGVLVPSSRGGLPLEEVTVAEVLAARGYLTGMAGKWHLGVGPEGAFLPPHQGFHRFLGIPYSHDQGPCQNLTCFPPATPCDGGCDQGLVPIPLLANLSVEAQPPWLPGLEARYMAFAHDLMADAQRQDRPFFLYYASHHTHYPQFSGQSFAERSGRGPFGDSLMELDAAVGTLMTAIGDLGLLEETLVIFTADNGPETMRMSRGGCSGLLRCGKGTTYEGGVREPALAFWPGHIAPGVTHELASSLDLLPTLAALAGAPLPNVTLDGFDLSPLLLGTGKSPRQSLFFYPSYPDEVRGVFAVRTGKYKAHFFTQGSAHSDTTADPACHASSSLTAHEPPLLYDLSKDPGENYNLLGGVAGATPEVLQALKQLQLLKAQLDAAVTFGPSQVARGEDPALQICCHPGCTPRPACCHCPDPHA

`CCCCC1C(=O)N(c2ccccc2)N(c2ccccc2)C1=O`: the result in assay [1], in assay [2] and in [5] was inactive. Moreover, the activation in [3] is -1.23% and 0.389%. Besides, the Potency result in [4], in assay [6] and in assay [7] was “inactive” each time.

Take `CCCNC(=O)NS(=O)(=O)c1ccc(Cl)cc1`: the outcome in [1] was inactive. In addition, in [3], the activation is 0.08% and -1.06%. Further, the Potency entry in assay [4], in [8], in assay [6] and in assay [7] was “inactive” throughout.

Turning to `CC1=C(/C=C/C(C)=C/C=C/C(C)=C/C(=O)Nc2ccc(O)cc2)C(C)(C)CCC1`, in [3], the activation was 4.06%. For the same compound, the Potency in assay [4] and in [7] was 26.6 µM (active) each time. The Potency result in assay [9], in assay [8] and in assay [6] was “inactive” each time. In addition, the result in assay [10] and in assay [5] was inactive.

Regarding `COc1cc2nc(-c3ccc(N4CCN(C)CC4)cc3)nc(NCCN3CCOCC3)c2cc1OC`, the Potency entry in [9] is “inactive”. Besides, the result in assay [10] was inactive.

Turning to `O=C(O)c1cc(-c2ccccc2)nc2ccccc12`, in assay [3], the activation is 4.06%.

`O=c1[nH]cnc2c1ncn2[C@H]1CC[C@@H](CO)O1`: the result in [1] and in assay [2] was inactive. The activation in [3] is -1.42% and 4.55%. Further, the Potency result in assay [4] and in assay [7] was “inactive” in each case.

With `c1ccc2c(-c3cnn4cc(-c5ccc(N6CCNCC6)cc5)cnc34)ccnc2c1`, in assay [9], the Potency was 0.137 µM (active). Moreover, the outcome in [10] was inactive.

Regarding `CO[C@H]1C[C@@H]2CC[C@@H](C)[C@@](O)(O2)C(=O)C(=O)N2CCCC[C@@H]2C(=O)O[C@H]([C@H](C)C[C@@H]2CC[C@H](OCCO)[C@H](OC)C2)CC(=O)[C@H](C)C=C(C)[C@@H](O)[C@@H](OC)C(=O)[C@H](C)C[C@H](C)C=CC=CC=C1C`, in [9], the Potency result is “inactive”. Moreover, the compound was called inactive in [10].

`O=c1cc(N2CCOCC2)oc2c(-c3cccc4c3sc3ccccc34)cccc12`: the Potency result in [9] is “inactive”. The outcome in assay [10] was inactive.
